This is a sample that favours compounds with a hit; in the whole collection about 1.8% have one here.
APP 5UTR inh: inhibitors of APP translation via 5'UTR reporter, primary screen, APP 5'UTR luciferase, SH-SY5Y cells; SH-SY5Y APP 5'UTR-luciferase reporter, luminescence; inhibition, % at 2 µM; 190,000 compounds, 0.82% hits; AID 1285, 2008;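 active = inhibition above a set limit, derived from the sample mean plus 3 SD, cut at about 45% in these data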
KLF5 inh: KLF5 expression inhibitors, primary screen, DLD-1 cells, luminescence; AID 1700, 2009; inhibition, % at 5 µM; 290,000 compounds, 0.23% hits; DLD-1 KLF5 promoter-luciferase reporter;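 active = inhibition above a per-plate limit of that plate's mean compound inhibition plus 3 SD, cut at about 60% in these data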;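 also: 0% = DMSO wells and 100% = LY294002 at 200 µM; higher means less KLF5 promoter-driven luciferase light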
BaF3 tox: parental Ba/F3 cell viability inhibition, counter-screen for JAK2V617F inhibitor project, murine pro-B, CellTiter-Glo luminescence; CellTiter-Glo ATP luminescence; inhibition, % at 5.6 µM; 220,000 compounds, 1.1% hits; AID 1486, 2009;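 active = inhibition above a per-campaign cutoff, the mean inhibition of all tested compounds plus 3 SD, cut at about 27% in these data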;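 also: 0% = DMSO wells and 100% = JAK Inhibitor I control wells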
IEC-6 cytotox: cytotoxicity in IEC-6 intestinal epithelial cells, primary screen, cytotoxicity control for KLF5 inhibitor project, cell-based, luminescence | IEC-6 cytotoxicity, luminescence viability | inhibition, % at 5 µM | 290,000 compounds, 0.78% hits | AID 1825, 2009; in the data active = inhibition above about 22%;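 also: 0% = plate median of test compound wells and 100% = cytotoxic reference compound wells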
Ba/F3 V617F tox: reduced viability of JAK2V617F-dependent Ba/F3 cells, primary screen, JAK2V617F inhibitor project, cell-based, Ba/F3 EpoR-JAK2V617F, luminescence; inhibition, % at 5.6 µM; AID 1446, 2008; 220,000 compounds, 1.1% hits; ATP luminescence;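 active = inhibition above the campaign mean plus 3 SD over all tested compounds, cut at about 24% in these data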;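 also: cytokine-independent growth of Ba/F3 cells driven by EpoR plus mutant JAK2; 0% = DMSO-treated cells and 100% = JAK inhibitor I control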
BaF3 parental 2: parental Ba/F3 cell viability inhibition, counter-screen for JAK2V617F inhibitor project, murine pro-B, CellTiter-Glo luminescence | shares compounds with Ba/F3 V617F tox | cells kept alive by added IL-3 | inhibition, % at 5.6 µM | 580 compounds, 31% hits | AID 1520, 2009;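 active = cell growth inhibition above the hit limit set in the earlier mutant JAK2 cell screen, cut at about 27% in these data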;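 also: plate controls were DMSO-treated cells for no effect and JAK Inhibitor I control wells for full effect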
JAK2V617F confrm: viability loss in Ba/F3 EpoR-JAK2V617F cells, confirmation, JAK2V617F inhibitor project, cell-based, luminescence, triplicate | CellTiter-Glo luminescence | inhibition, % at 5.6 µM | shares compounds with Ba/F3 V617F tox | 580 compounds, 66% hits;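 active = mean inhibition above the hit cutoff derived in the earlier primary screen, cut at about 25% in these data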;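 also: 0% = DMSO-treated cells and 100% = JAK inhibitor I control wells; higher means lower luminescence from reduced cell ATP and viability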
Starred values were filed as active, the others as inactive; . = no result given.

SMILES | APP 5UTR inh | KLF5 inh | BaF3 tox | IEC-6 cytotox | Ba/F3 V617F tox | BaF3 parental 2 | JAK2V617F confrm
O=C(O[C@@H]1OC2COC(=O)c3cc(O)c(O)c(O)c3-c3c(cc(O)c(O)c3O)C(=O)O[C@@H]([C@H]1O)[C@@H]2O)c1cc(O)c(O)c(O)c1 | 12.1 | -19.7 | 9.4 | 7.1 | 47.9* | -2.8 | -6.8
CCCOc1ccc(Cc2nc(N)nc(N)n2)cc1 | 1.1 | -4.1 | 11.8 | 6.1 | 39.8* | 8.4 | 18.5
COc1cc(/C=C(\C#N)C(=O)Nc2cc(C(F)(F)F)ccc2Cl)ccc1OCC(=O)Nc1cccc(C(F)(F)F)c1 | 2.3 | -11.3 | 9.0 | 5.7 | 3.9 | . | .
CC1CN(S(=O)(=O)c2cccc(C(=O)Nc3ccc(S(=O)(=O)Nc4ncccn4)cc3)c2)CC(C)O1 (stereo not drawn) | -13.3 | -4.7 | -0.4 | -0.9 | -0.9 | . | .
CC1=Nc2cc(C(=O)NCCCOC(C)C)ccc2Sc2ccccc21 | 0.8 | -30.1 | 4.4 | 8.4 | 1.0 | . | .
COc1cc(C(=O)Nc2ccc(S(=O)(=O)Nc3ncccn3)cc2)c([N+](=O)[O-])cc1OC | 2.2 | -37.4 | 3.7 | -4.1 | -1.0 | . | .
Nn1c(SCc2ccccc2)nc2ccccc21 | . | -167.8 | . | 4.0 | . | . | .
COC(=O)c1[nH]c2ccccc2c1CN1CCOCC1 | . | -39.7 | . | 1.1 | . | . | .
COc1ccc(/C=C/C(=O)c2cc(F)ccc2OC(=O)c2ccccc2C)cc1OC | 96.7* | 67.7* | 2.2 | 88.5* | 38.6* | 28.8* | 97.3*
O=C(Nc1ccc(Cl)cc1)/C(=C/c1cccc(O)c1)c1nc2ccccc2s1 | 30.4 | 13.3 | -2.5 | 3.5 | 68.3* | 19.6 | 98.3*
CCCCn1c(=N)n(CC(=O)c2ccc(Br)s2)c2ccccc21 | . | 9.8 | -3.8 | -1.4 | 71.3* | 6.2 | 60.5*
O=C(N/N=C/c1ccco1)c1cc(-c2cccc(Br)c2)nc2ccccc12 | 2.1 | 11.6 | 6.0 | -10.1 | -1.1 | . | .
CNC(=O)c1nnsc1S(=O)(=O)c1ccc(Cl)cc1 | 94.9* | 16.5 | 8.4 | 47.6* | 91.1* | 68.3* | 97.9*
O=C1C(=O)N(CCCN2CCOCC2)C(c2ccc([N+](=O)[O-])cc2)/C1=C(/O)c1ccc2c(c1)OCO2 (stereo not drawn) | . | -35.4 | . | -3.6 | . | . | .
O=S1(=O)C=C(Sc2nnc(-c3ccccc3)o2)c2ccccc21 | 95.8* | -11.5 | -5.5 | -2.2 | 34.5* | 94.0* | 98.4*
CCC(C)C(=O)Nc1c2c(nc3c1CCC3)CCCC2 (stereo not drawn) | 14.6 | -5.8 | 18.0 | 7.6 | 31.9* | -6.1 | -19.9
Cc1ccc(-c2cc(C(F)F)n3ncc(C(=O)N4CCCc5ccccc54)c3n2)cc1 | -2.3 | -1.6 | -0.2 | -7.1 | -6.2 | . | .
CC(=O)N1CCc2cc(S(=O)(=O)CCC(=O)NCCc3ccccc3)ccc21 | . | -12.5 | . | -8.1 | . | . | .
Cc1nn(Cc2n[nH]c(=S)n2Cc2ccccc2)c(C)c1Cl | -29.4 | -12.5 | -4.4 | -2.8 | -3.5 | . | .
Oc1ccc(/C=N/N2CCN(C3c4ccccc4-c4ccccc43)CC2)cc1O | . | -15.1 | 2.1 | -2.1 | 70.1* | 9.1 | 89.9*
CCOC(=O)c1c(C)sc2c1N(C(=O)CCl)c1cc(Cl)ccc1S2 | -1.6 | 8.7 | 10.5 | 12.6 | 28.0* | 57.9* | 98.9*
COc1ccc(OC)c(C2CC(=O)c3c([nH]c(C(=O)OC(C)C)c3C)C2)c1 (stereo not drawn) | 94.6* | 3.0 | 11.4 | 18.5 | 68.4* | 57.5* | 89.7*
O=C(NC1CC1)c1sc2ccccc2c1Cl | . | -11.2 | . | -0.3 | . | . | .
O=C(c1nnsc1S(=O)(=O)c1ccc(Cl)cc1)N1CCOCC1 | 38.1 | 28.9 | 2.8 | 18.6 | 75.6* | 45.2* | 74.8*
CC(=O)n1cc(N(C(=O)CCl)c2ccccc2)c2ccccc21 | . | -15.9 | 19.8 | 6.4 | 95.9* | 98.1* | 99.4*
SMILES | APP 5UTR inh | KLF5 inh | BaF3 tox | IEC-6 cytotox | Ba/F3 V617F tox | BaF3 parental 2 | JAK2V617F confrm
CCCn1c(CC)nc([N+](=O)[O-])c1S(=O)(=O)c1ccccc1 | 13.8 | 3.0 | 8.3 | 5.1 | 49.1* | -1.6 | 69.7*
O=C(c1ccccc1)C1C(c2ccccc2)C1[N+](=O)[O-] (stereo not drawn) | . | -25.6 | -9.1 | 12.1 | 9.5 | . | .
COc1ccc(NC(=O)/C(C#N)=C\c2cc(C)n(-c3ccc4c(c3)OCO4)c2C)cc1 | 6.9 | -10.2 | 5.0 | 5.0 | 29.7* | 72.9* | 92.6*
O=C(CSc1nccn(-c2cccc(F)c2)c1=O)Nc1ccc(Cl)cc1F | . | -26.4 | . | -10.0 | . | . | .
COC(=O)c1ccc(N2CCCCC2)c(NC(=O)c2ccco2)c1 | . | -16.5 | . | 2.5 | . | . | .
COc1ccc(/C=N/NC(=O)CCn2cnc(-c3ccccc3)c2-c2ccccc2)cc1 | 89.2* | 9.2 | 11.0 | 39.7* | 46.9* | 62.3* | 94.0*
CC(=O)n1cc(N(C(=O)CCl)c2ccc([N+](=O)[O-])cc2)c2ccccc21 | . | -13.6 | 19.6 | -1.0 | 63.0* | 46.2* | 100.0*
CCn1c(SCc2c(F)cccc2Cl)nnc1-c1ccco1 | -1.8 | 8.5 | -0.8 | 4.2 | 27.2* | -2.0 | 3.6
Oc1cccc(-c2nc3ccccc3s2)c1 | -116.1 | -75.9 | 8.7 | -0.8 | 3.8 | . | .
CCOC(=O)c1ccccc1NC(=O)N[C@@H](C)C(=O)OC | 14.6 | -12.6 | -0.6 | -1.3 | -1.9 | . | .
COc1cc(N2C(=O)C=CC2=O)c(OC)cc1Cl | . | -2.9 | 2.5 | 15.8 | 32.5* | -1.9 | 22.7
CC1=CC(C)(C)N(S(=O)(=O)c2ccc(C)cc2)c2ccccc21 | 20.2 | 8.7 | 10.7 | 4.8 | 30.2* | 46.0* | 94.5*
Cc1ccc(NC(=O)C2C3/C=C\CCCCC32)cc1C (stereo not drawn) | -8.8 | -21.6 | 1.9 | 5.0 | -1.4 | . | .
Cc1ccc(C)c(Cn2nnc3c(=O)[nH]c(C(=O)NCC4CCCO4)nc32)c1 (stereo not drawn) | 2.0 | -15.6 | 4.4 | 5.5 | 27.5* | -0.7 | 1.4
Cc1nc([N+](=O)[O-])c(Sc2nc3ccccc3n2C)n1Cc1ccccc1 | 1.4 | -34.2 | -2.4 | 10.2 | 28.2* | 5.4 | 91.5*
O=C(NC1C=CS(=O)(=O)C1)c1sc2ccccc2c1Cl (stereo not drawn) | -10.9 | -18.6 | 4.3 | 0.3 | 27.0* | -4.1 | 58.8*
Cc1ccc(OCC(=O)Nc2ccc([N+](=O)[O-])cc2)cc1 | 1.8 | 1.1 | 0.5 | -7.9 | -5.8 | . | .
Cc1nc2c(-c3ccc(F)cc3)c(C)nn2c(C)c1CCC(=O)Nc1ccccc1F | . | -36.3 | -1.3 | -0.2 | 79.0* | -4.3 | 2.2
C=CCn1c(Sc2ncc([N+](=O)[O-])s2)n[nH]c1=O | . | -4.0 | 24.5 | 11.1 | 77.2* | -4.1 | 8.9
Cc1cccc(CS(=O)(=O)c2nnc([C@H](Cc3ccccc3)NC(=O)OC(C)(C)C)o2)c1 | 72.2* | 1.9 | 0.9 | 19.3 | 43.9* | 11.6 | 82.2*
